Molecules are shown by their SMILES. Hit rate of the full screen: of about 190,000 compounds, about 1,300 (0.68%) were called active. Only a selection was taken, and actives are over-represented in it overall. A number with no mark means an inactive call. Cut-off read from the data, not from the text of the source: active = inhibition above about 50%; inactive = the rest.

The assay deals with Mannose-6-phosphate isomerase (Homo sapiens) (UniProt P34949). Put plainly: human PMI inhibitors, high substrate, primary screen, biochemical, fluorescence intensity, high mannose 6-phosphate (AID 1220). Particulars: recombinant PMI enzyme, coupled fluorescence intensity; at 20 µM; active compounds read high.
Sequence of Mannose-6-phosphate isomerase (Homo sapiens) (P34949 whole entry, looked up): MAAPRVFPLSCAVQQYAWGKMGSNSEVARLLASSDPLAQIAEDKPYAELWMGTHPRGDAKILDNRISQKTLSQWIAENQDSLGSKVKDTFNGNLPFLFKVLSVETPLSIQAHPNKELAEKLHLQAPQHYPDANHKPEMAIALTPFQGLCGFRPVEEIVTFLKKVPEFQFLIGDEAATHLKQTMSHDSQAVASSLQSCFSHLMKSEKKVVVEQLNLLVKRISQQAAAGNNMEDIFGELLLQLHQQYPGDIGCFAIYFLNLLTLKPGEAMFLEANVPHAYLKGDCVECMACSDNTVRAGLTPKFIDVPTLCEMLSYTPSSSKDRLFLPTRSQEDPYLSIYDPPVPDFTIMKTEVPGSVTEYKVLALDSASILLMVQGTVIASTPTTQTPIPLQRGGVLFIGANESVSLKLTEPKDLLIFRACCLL
Turning to `CC(=O)Nc1ccc(NC(=O)c2cccc3c2-c2ccccc2C3=O)cc1`, the inhibition is -2.8%.

As for `COc1cc(NC(=O)CSc2c3c(nc4ccccc24)CCC3)cc(OC)c1OC`, the inhibition was -3.7%.

On to `Cn1ncc(N=Cc2c(O)ccc3ccccc23)c1C(=O)Nc1cccc(Cl)c1`, for which the inhibition was 64% (active). The figure for `Cc1ccc(-n2c(=S)[nH]c3sc4c(c3c2=O)CCc2ccccc2-4)cc1` is 24.1%; for `CCOc1ccc(C(C)=O)cc1CSc1nnc(-c2cccs2)n1CC1CCCO1` (centres undefined) it is 10.7%. The figure for `CCOc1cc(NC(=S)NCCCN2CCOCC2)c(OCC)cc1NC(=O)c1cccs1` is 56.1% (active); for `Cc1oc(/N=C/c2ccccc2O)c(C#N)c1C` it is -16.8%; for `CN1CCN(/C=C2\SC(=S)NC2=O)CC1` it is -4.7%.

Regarding `Cc1cc(C)cc(NC(=S)Nc2ccc3cn[nH]c3c2)c1`, the inhibition was 21.3%.

As to `CC(C)N1CCN(Cc2ccsc2)CC1CCO` (centres undefined), the inhibition is 5.4%. The figure for `CN(C)c1ccc(Cl)cc1N` is 53.2% (active); for `Fc1ccc(CNC(=S)NC2CCCCC2)cc1` it is 8.4%; for `CCOC(=O)C1Sc2ccccc2NC1=O` (centres undefined) it is 36.5%. The figure for `CCOC(=O)c1ccc(NCc2nc3ccccc3[nH]2)cc1` is -1.4%.

In the case of `COc1cc2c(cc1OC)CN(C(=O)CSc1nnc(C)s1)CC2`, the inhibition is -13.4%. Consider `Cc1ccc(C)n1-c1ccc(C(=O)O)cc1`, for which the inhibition was 0.2%. As to `Cn1c(C(=O)N2CCCc3ccccc32)cc2sccc21`, the inhibition is -3.3%. `Oc1ccc(NC(=S)Nc2ccc(O)cc2)cc1`: the inhibition was 66.7% (active). Turning to `Cc1nn(C)c(C)c1N=Cc1c(O)ccc2ccccc12`, the inhibition was 50.3% (active). The figure for `CC(C)NC(=O)c1ccccc1NC(=O)Cc1ccc(Cl)cc1` is -7.2%. The figure for `COc1ccc(C2CC(c3ccc(OC)cc3)n3nc(N)nc3N2)cc1` (centres undefined) is 10.5%. The figure for `COc1cc(C2C3C(=O)N(Cc4ccccc4)C(=O)C3ON2c2ccccc2)cc(OC)c1OC` (centres undefined) is 7.3%; for `O=C(CCNS(=O)(=O)c1cccs1)NC1CCN(Cc2ccccc2)CC1` it is 6.1%.

`CC(=O)c1ccc(NC(=S)N2CCN(c3cccc(Cl)c3)CC2)cc1`: the inhibition was -8.9%.

For `COc1cc(C2CC(=O)N3CN(c4ccccc4C)CSC3=C2C#N)cc(OC)c1OC` (centres undefined), the inhibition was 11.4%. The figure for `CCC(Sc1ccc2nnc(-c3ccc(OC)c(OC)c3)n2n1)C(=O)O` (centres undefined) is -19.3%; for `CSc1sc(C)cc1C1C(C#N)=C(N)N(c2cccnc2)C2=C1C(=O)CC(C)(C)C2` (centres undefined) it is 13.9%; for `Cc1ccc(NS(=O)(=O)c2ccc(Br)cc2)nc1` it is 0.3%. The figure for `Cc1cccc(C(=O)NCCN(C)C)c1` is 3%; for `COc1cccc(C=Nc2ccc(C)c(F)c2)c1O` it is 15.7%. The figure for `CCN1C(=O)c2cccc3c(NS(=O)(=O)c4ccc(NC(C)=O)cc4)ccc1c23` is 55.9% (active); for `CSCCNC(=O)c1ccc(OC2CCN(CCc3ccccc3)CC2)cc1` it is -9.3%.

As for `O=[N+]([O-])c1ccc(SCc2ccco2)cc1N1CCOCC1`, the inhibition was 1.4%. In the case of `CCOC(=O)c1cc2c(ccn2C)n1CC(=O)N1CCC(C)CC1`, the inhibition was 13.8%. The figure for `COc1ccc(S(=O)(=O)NC(CC(=O)NCC2CCCO2)c2ccco2)cc1` (centres undefined) is 8%; for `OC1(c2cccs2)CN(c2ccccc2)C2=[N+]1CCCC2` (centres undefined) it is -12%. For `Cn1c2ccccc2c(=O)n2c(=O)c3ccccc3cc12`, the inhibition is 54.4% (active). As for `COCCNC(=O)Cn1nc(C(F)(F)F)cc1C`, the inhibition is 21.9%. For the compound `Cc1ccc(S(=O)(=O)c2c(N)n(Cc3ccco3)c3nc4ccccc4nc23)cc1`, the inhibition was -3.1%. The figure for `O=C(CNc1ccccc1)N/N=C/c1ccc([N+](=O)[O-])o1` is 8%.

As for `O=C1c2ccccc2C(=O)N1c1cccc2cccnc12`, the inhibition was -2.2%. The figure for `CCCCCC(=O)NC(CC(=O)OC)c1ccc2c(c1)OCO2` (centres undefined) is 2.2%; for `O=C(COC(=O)COc1cccc(Br)c1)Nc1c(Cl)cccc1Cl` it is 4.6%; for `Cc1ccc(C(=O)NCc2ccccc2)cc1Br` it is 12.6%.

Take `COc1cccc(NC(=O)C2CCCCC2)c1`: the inhibition was 5.6%. The figure for `O=C(CCN1C(=O)COc2ccccc21)NCCC1=CCCCC1` is 19.9%; for `Cc1ccc(/C=C2/C(=O)N(c3ccccc3)C(=S)N2C)o1` it is 52.2% (active); for `O=C(NC(=S)Nc1cccc2cnccc12)c1ccccc1` it is 54.7% (active). As to `COc1ccc(OC)c(-c2c3cc(O)c(=O)cc-3oc3cc(O)c(O)cc23)c1`, the inhibition was 55.4% (active).

As to `Cc1ccc2cc(C#N)c(N3CCCC3)nc2c1C`, the inhibition was -56.8%. The figure for `COc1cc([C@@H]2C[C@H]3CN(c4ccccc4)C(=O)[C@]34CCCN24)cc(OC)c1OC` is 3.7%; for `Cc1ccc(-n2c(-c3ccncc3)n[nH]c2=S)c(C)c1` it is 3.7%; for `c1cncc(-c2cccnc2)c1` it is -2.8%. The figure for `CCS(=O)(=O)N1Cc2ccccc2CC1C(=O)Nc1ncc(C)s1` (centres undefined) is -7.1%; for `CCOC(=O)c1sc(NC(=O)c2ccccc2F)c(C(N)=O)c1C` it is 56.6% (active); for `O=C(C1=C[C@@H](c2coc3ccccc3c2=O)C[C@@H](OCc2ccc(CO)cc2)O1)N1CCOCC1` it is -6.8%.

Consider `COc1ccc(N(CC(=O)NCc2ccccc2OC)S(=O)(=O)c2ccccc2[N+](=O)[O-])c(OC)c1`, for which the inhibition is -1.5%. The figure for `CC(C)CCN1CCN(C2CCN(c3ccccc3)CC2)CC1CCO` (centres undefined) is 7%; for `COc1ccc(S(=O)(=O)Nc2cc3c4c(oc3c3ccccc23)CC(C)(C)CC4=O)cc1` it is 50.1% (active).

For the compound `CCC(NC(=O)C1CCC1)c1ccc(C)cc1` (centres undefined), the inhibition is 3.8%. The figure for `CCOc1cc(NC(=S)NCCCOC)c(OCC)cc1NC(=O)c1ccco1` is 50.7% (active); for `CC(=O)c1ccc(NC2OC(C)C(O)C(O)C2O)cc1` (centres undefined) it is 20.1%; for `COc1ccc(N=Cc2cc3c(cc2O)OC(N)=C(C#N)C3c2ccccc2)cc1` (centres undefined) it is 50.4% (active). The figure for `O=C(N/N=C/c1ccc(Br)o1)c1ccc2c(c1)OCCO2` is 0%; for `O=C(O)CCCN1C(=O)/C(=C/c2ccc(-c3nc4ccccc4s3)o2)SC1=S` it is -50.1%; for `O=C(O)Cn1c2ccccc2c2ccccc21` it is -2.4%. As for `COc1ccccc1-c1cc2ccccc2[nH]1`, the inhibition is 4.7%. In the case of `CCN(CC)S(=O)(=O)c1cccc(C(=O)N/N=C/c2cccc(O)c2O)c1`, the inhibition was 53.1% (active). The figure for `Cc1ccc(S(=O)(=O)Nc2cccc3cccnc23)cc1` is 16.3%. The figure for `O=C(CCCC(=O)N1CCc2ccccc21)N1CCc2ccccc21` is -6.6%; for `CCOc1cc(CNc2ccc(N3CCOCC3)cc2)cc(Br)c1OCC` it is 14.8%; for `CCOc1ccc(N=C2NN=C(c3cc(C)n(CC4CCCO4)c3C)CS2)cc1` (centres undefined) it is -81.4%.

On to `COc1ccc(N2CCN(CC(=O)Nc3sccc3C#N)CC2)cc1`, for which the inhibition was 18.8%. The figure for `O=C(O)CSc1nnc(-c2ccncc2)n1CCc1ccccc1` is -5.1%; for `CN1C(=O)c2ccccc2N(C)C1c1cccs1` (centres undefined) it is 10%.

Take `Cc1ccc2cccc(O)c2[n+]1[O-]`: the inhibition was 53.5% (active). The figure for `Cc1ccc2c(c1)N(CC(=O)N1CCN(c3nc4ccccc4s3)CC1)C(=O)C(C)O2` (centres undefined) is 0.6%; for `Cc1cc(C)c(S(=O)(=O)n2nc(C)c(Br)c2C)c(C)c1` it is -6.9%; for `Cc1sc2nc3c(SC(C)C(=O)O)cc(C(=O)c4ccccc4O)cn3c(=O)c2c1C` (centres undefined) it is 69% (active). The figure for `COc1ccc(NC(=S)Nc2ccccc2SC)c(OC)c1` is 20.7%; for `COc1ccc(-c2noc(-c3cccnc3)n2)cc1OC` it is -11.6%.

Take `COC(=O)c1cc(COc2ccc3oc(C)c(C(=O)OC(C)C)c3c2)c(C)o1`: the inhibition was -0.3%. The figure for `CCC(C)(C)NC(=O)C(c1ccccn1)N(C(=O)c1csnn1)c1ccc(C)cc1` (centres undefined) is -1.6%. With `COCCn1c(=O)[nH]c2cc(C(=O)NCCCN3CCN(c4ccc(F)cc4)CC3)ccc2c1=O`, the inhibition is -12.2%. The figure for `CCOc1cc(/C=C2/C(=O)N(c3ccccc3)N=C2C)ccc1OC(=O)c1ccco1` is 43.2%; for `COc1ccc2nc(C)cc(SCC(=O)NNC(=O)COc3cccc4ccccc34)c2c1` it is -3%. Turning to `O=C(NCc1nc2ccccc2[nH]1)C1=C[C@H](c2ccccc2)C[C@H](OCc2ccc(CO)cc2)O1`, the inhibition was 11%. As for `Cc1cccc(N=Cc2cc(Br)cc(Cl)c2O)c1`, the inhibition is 57.8% (active). With `CCN(CC)C(=S)NC(=O)c1ccc(Cl)cc1Cl`, the inhibition is 0.2%. The figure for `COc1ccc(N(Cc2cc3cc(OC)ccc3[nH]c2=O)C(=O)C2CCCO2)cc1` (centres undefined) is 7.7%; for `Cc1cc(NC(c2cccnc2)c2ccc3cccnc3c2O)no1` (centres undefined) it is 40.3%; for `COc1cccc(CN(c2ccc3c(c2)CCC3)S(=O)(=O)c2ccc(-n3cnnn3)c(OC)c2)c1` it is -3.4%. The figure for `COCCNC(=S)Nc1ccc2nc(N3CCCC3)cc(C)c2c1` is 12.4%; for `CCNc1ccc(C(=O)OCC)cc1NC(=O)c1cccc(N(C)C)c1` it is 6.9%.

For orientation: inhibition means the relative decrease from the control value, in per cent.
